# Assay outcomes (PubChem)
# This is a sample that favours compounds with a hit; in the whole collection about 3.2% have one here.
# esBAF inh: Bmi1 luciferase reporter increase in mESCs, primary screen, esBAF inhibitor project, mouse ES cells, Bmi1 luciferase knock-in, single point; 24 h; 100% = twice the neutral-well signal; reporter increase, % at 12.5 µM; 2% of 350,000 active; AID 602393, 2012; in the data active means activation above about 40%; inconclusive means no clear call, values can overlap the other calls;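 further: 0% = median of the plate's neutral control wells and 100% = double that signal; a rise in the Bmi1 reporter signal indicates esBAF inhibition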
# SMARCA2 activ: SMARCA2 (BRM) function activators, primary screen, cell-based, luminescence, high throughput | MG213 cells, MMTV-luciferase reporter, dexamethasone, overnight | activation, % at 9.1 µM | 1% of 370,000 active; in the data active means activation above about 7.8%;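 further: 0% = vehicle wells and 100% = reference activator wells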
# Dyrk1A ADPGlo: rat Dyrk1A kinase inhibitors, primary screen, biochemical, single point, plate reader. Dual specificity tyrosine-phosphorylation-regulated kinase 1A (Rattus norvegicus), Q63470. ADP-Glo luminescence, NFATc1 peptide. inhibition, % at 12.5 µM. 0.43% of 310,000 active. AID 504441, 2011; in the data active means inhibition above about 50%;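 further: plate controls were vehicle with enzyme for no effect and no enzyme for full effect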
# dFosB act: activators of delta FosB homodimer, primary screen, biochemical, fluorescence polarization, TAMRA-CDK5 oligo, single point | Protein FosB (Mus musculus), P13346 | purified delta FosB; percent of positive-control signal above neutral wells | activation, % at 25 µM | 0.99% of 340,000 active | AID 493131, 2011;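 active means mean activation above about 17%, with every replicate also reaching it, limit read from the data, passing the limit was not always enough; inconclusive means only one of the two conditions met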
# Rtt109 HAT inh: inhibitors of C. albicans Rtt109/Vps75 HAT, primary screen, biochemical, ThioGlo CoA-SH fluorescence, plate reader | 0.16% of 330,000 active | purified Rtt109/Vps75, 4 h | inhibition, % at 34.9 µM | AID 540336, 2011 | Histone acetyltransferase RTT109 (Candida albicans (strain SC5314 / ATCC MYA-2876)), …;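 active means inhibition of at least 50% in every replicate; inconclusive means best replicate reaches 50% inhibition but some replicates fall short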
# Target sequence (Q5AAJ8 whole entry, looked up): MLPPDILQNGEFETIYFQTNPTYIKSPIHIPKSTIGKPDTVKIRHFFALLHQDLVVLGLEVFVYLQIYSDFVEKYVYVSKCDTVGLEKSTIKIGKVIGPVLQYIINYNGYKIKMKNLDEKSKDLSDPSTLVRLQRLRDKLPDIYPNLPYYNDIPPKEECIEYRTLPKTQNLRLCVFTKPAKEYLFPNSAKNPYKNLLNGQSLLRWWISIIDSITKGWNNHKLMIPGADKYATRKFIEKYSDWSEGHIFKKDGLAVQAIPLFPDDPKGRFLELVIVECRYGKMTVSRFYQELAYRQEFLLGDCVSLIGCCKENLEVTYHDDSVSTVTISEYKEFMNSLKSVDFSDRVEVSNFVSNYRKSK
# CDK5 inh: inhibitors of human CDK5/p35 kinase, primary screen, biochemical, single concentration. Cyclin-dependent kinase 5 (Homo sapiens) + Cyclin-dependent kinase 5 activator 1 (Homo …. Recombinant CDK5/p35, ADP-Glo luminescence, 60 min. inhibition, % at 10 µM. 0.01% of 330,000 active. AID 488839, 2010;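 active means highest replicate inhibition of at least 50% and at least 75% of replicates reaching 50%; inconclusive means only one of the two criteria met; inactive means both criteria failed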;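 further: plate controls were DMSO neutral control for no effect and GW8510 at 10 µM for full effect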
# Active calls of the source: *; ? = inconclusive; nt = not tested or not shown.
SMILES,esBAF inh,SMARCA2 activ,Dyrk1A ADPGlo,dFosB act,Rtt109 HAT inh,CDK5 inh
CC1CCC(NC(=O)C2CCN(c3c4c(nc5ncnn35)CCC4)CC2)CC1 (stereo unspecified),41*,nt,0,-2,-4,0
N#CCc1ccc(NC(=O)Nc2cccc3ccccc23)cc1,49*,nt,-5,-1,-8,-1
CC(=O)CCSc1ncnc2sc(-c3ccccc3)cc12,77*,7,-5,-2,-7,2
Cc1ccc(C(=O)Nc2cccc(Oc3ccccc3)c2)o1,69*,2,10,-1,6,-2
COc1ccc(Cl)cc1C(=O)Nc1ccc2c(c1)OCO2,51*,1,5,-1,-3,-1
O=CN1N=C(c2ccccc2)CC1c1ccccc1[N+](=O)[O-] (stereo unspecified),nt,2,-3,-3,5,1
CC(C)(C)Cc1nnc(NC(=O)c2ccc3c(c2)OCO3)s1,46*,0,8,-6,2,2
CC(=O)c1cc(NC(=O)c2ccc(C)cc2)c(=O)oc1/C=C/N(C)C,44*,3,-1,-16,2,-1
COCC(=O)N1C[C@@H]2[C@H](c3ccccc31)[C@H](CO)N2C(=O)C1CCCC1,1,nt,nt,nt,nt,nt
COc1ccccc1OCCNC(=O)c1ccc2c(c1)CCC2,49*,7,4,3,-7,-2
Cc1csc(=O)n1CC(=O)OCc1cccc2ccccc12,58*,4,11,-3,5,-1
C[C@H](CO)N1C[C@H](C)[C@H](CN(C)C(=O)c2ccc(F)cc2)Oc2ncc(C#C[C@@H](C)O)cc2C1=O,2,nt,nt,nt,nt,nt
CCCC#Cc1ccc([C@@H]2[C@@H](C#N)N(S(=O)(=O)c3cccc(F)c3)[C@H]2CO)cc1,5,nt,nt,nt,nt,nt
Cc1ccc(N/C=C(/C#N)c2ccsc2)cc1,68*,5,7,4,0,1
COc1ccc(N=Cc2c(O)[nH]c3ccccc23)cc1,7,1,3,1,-1,3
COc1cccc(CN2CCC(C(=O)Nc3ccc(-c4cccc(C)c4)cc3)CC2)c1O,-5,-5,-4,40*,5,0
COc1ccccc1OCC(=O)N/N=C1\CCCCc2ccccc21,7,-4,-4,-4,2,2
COc1cccc(NC(=O)N[C@@H]2C=C[C@H](CC(=O)N3CCN(C)CC3)O[C@H]2CO)c1,-3,nt,nt,nt,nt,nt
O=C(/C=C/c1cccc(F)c1)OCC(=O)c1ccc[nH]1,-1,7.9*,-1,-14,2,0
CC(=O)c1ccc(NC(=O)COC(=O)c2ccccc2Sc2ccccc2C#N)cc1,-2,-2,6,40*,-14,0
COc1cc(OC)c(C(=O)N2CCN(c3ccccn3)CC2)cc1OC,-3,4,-3,1,-4,2
c1ccc2c(c1)ccc1ccccc12,16,1,2,1,1,-3
C/C(=N\NC(=O)c1ccccn1)C12CC3CC(CC(C3)C1)C2,49*,5,0,-1,nt,-1
Cc1ccccc1OCCCn1c(=O)sc2ccccc21,54*,2,nt,-6,-3,0
Cc1ccc(SCc2nn(C)c(Cl)c2C=O)cc1,42*,4,-2,0,-1,1
SMILES,esBAF inh,SMARCA2 activ,Dyrk1A ADPGlo,dFosB act,Rtt109 HAT inh,CDK5 inh
CC(=O)c1cccc(NC(=O)COC(=O)c2ccccc2C)c1,44*,6,0,-14,6,1
CCCC(=O)N1C[C@@H]2[C@H](c3ccccc31)[C@H](CO)N2C(=O)Nc1ccccc1,-1,nt,nt,nt,nt,nt
CC1CCCCN1CCCNC(=O)c1ccc2c(c1)NC(=O)CN2C (stereo unspecified),-6,7.9*,nt,nt,nt,nt
CC(=O)c1c(C)[nH]c(C(=O)OCc2ccc([N+](=O)[O-])cc2)c1C,41*,-2,-4,-9,7,2
Cc1cc(NC(=O)CCN2C(=O)/C(=C\c3ccccc3)SC2=S)no1,-7,3,7,40*,-5,1
C[C@@H]1CCCCO[C@@H](CN(C)C)[C@@H](C)CN([C@@H](C)CO)C(=O)c2cc(NS(=O)(=O)c3cccs3)ccc2O1,1,nt,nt,nt,nt,nt
CCOc1ccc(NC(=O)c2ccc3c(c2)N(C)CCS3)cc1,72*,3,nt,nt,nt,nt
C[C@H](CO)N1C[C@H](C)[C@@H](CN(C)S(=O)(=O)c2cn(C)cn2)OCCCC[C@H](C)Oc2ccc(NS(=O)(=O)c3ccc(F)cc3)cc2C1=O,-1,nt,nt,nt,nt,nt
COc1ccc(S(=O)(=O)Nc2ccc3c(c2)C(=O)N([C@@H](C)CO)C[C@@H](C)[C@@H](CN(C)S(=O)(=O)c2cn(C)cn2)OCCCC[C@@H](C)O3)cc1,0,nt,nt,nt,nt,nt
CC1CCC2(CC1)NC(=O)N(NC(=O)c1cccs1)C2=O (stereo unspecified),-4,1,-5,-3,4,0
COc1ccc(S(=O)(=O)N(C)C[C@@H]2Oc3ncccc3C(=O)N([C@H](C)CO)C[C@@H]2C)cc1,-3,nt,nt,nt,nt,nt
COc1ccc(NC(=O)Nc2ccc3c(c2)C(=O)N([C@H](C)CO)C[C@H](C)[C@@H](CN(C)S(=O)(=O)c2ccc(OC)cc2)OCCCC[C@@H](C)O3)cc1,-4,nt,nt,nt,nt,nt
CN(C)CCN(C(=O)c1cccs1)c1nc2cc3c(cc2s1)OCCO3,17,3,-3,15,-1,-2
Cc1ccc2oc3ccccc3c(=O)c2c1,62*,-1,-1,-15,4,-1
O=C(COc1ccccc1[N+](=O)[O-])Nc1cccnc1,45*,1,3,6,0,-1
C/C(=N\OC(=O)c1cccc(C(F)(F)F)c1)c1sc(-c2ccccc2)nc1C,77*,0,nt,1,1,-1
Nc1ccc2nc(-c3cccs3)[nH]c2c1,44*,-1,4,-7,1,-1
O=C(Nc1ccc2nc(C3CC3)n(Cc3ccccc3)c(=O)c2c1)C1CC1,67*,2,-5,-8,-6,-1
COc1ccc(-c2csc(Nc3ccccn3)n2)cc1OC,74*,4,8,-11,-5,-3
CN(C)CCCN(C(=O)c1ccc(S(=O)(=O)N2CCCCCC2)cc1)c1nc2cc3c(cc2s1)OCO3,-4,-3,nt,nt,nt,nt
Cc1ccccc1S(=O)(=O)N(C)C[C@@H]1OCc2ccccc2-c2ccccc2C(=O)N([C@@H](C)CO)C[C@@H]1C,-1,nt,nt,nt,nt,nt
O=C(Nc1ccc(Cl)cc1F)c1ccccc1Br,nt,7,-1,3,-4,0
CNC[C@@H]1OCCCC[C@@H](C)Oc2ccc(N)cc2C(=O)N([C@@H](C)CO)C[C@H]1C,-5,nt,nt,nt,nt,nt
O=C(/C=C/c1ccc(F)cc1)OCC(=O)c1ccc[nH]1,12,2,-6,-18,0,-2
